Assay outcomes from PubChem.
Rab9 promoter act: activators of Rab9 promoter; 320,000 compounds, 2.8% hits; Huh7 Rab9 promoter-luciferase reporter, luminescence, 24 h; AID 485297; Potency, µM (highest dose often 9.22 µM), for the others: at the highest dose activation, negative = inhibition, hits mostly activators; note: % of control where 0% means no effect; nearly all actives have a fitted effect of over 60% in size
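Promoter activation is measured as luciferase luminescence in Huh7 cells stably transfected with a Rab9 promoter–luciferase construct, following 24 h compound exposure at 37 °C and 10 min reagent incubation at ambient temperature.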
NPC1 promoter act: NPC1 promoter activation; Huh7 NPC1 promoter luciferase reporter, 24 h; Potency, µM (doses to about 9.22 µM), inactives show at the highest dose activation, hits mostly activators; 320,000 compounds, 2.4% hits; AID 485313; note: % of control where 0% means no effect; nearly all actives have a fitted effect of over 60% in size
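NPC1 promoter–luciferase Huh7 cells; 24 h compound; luminescence.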
ELG1 genotox: genotoxicity induction in ELG1-luciferase HEK293T cells. HEK293T ELG1-luciferase reporter, luminescence, 16 h. Potency, µM (top dose mostly 46 µM), for the others: at the top dose activity change, positive = activation, most hits filed as activators. 330,000 compounds, 1.3% hits; note: % of control where 0% means no effect; nearly all actives have a fitted effect of over 60% in size
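16 hr compound incubation (37 °C, 5% CO2) of HEK293T cells carrying luciferase-tagged ELG1; luciferase then measured by ONE-Glo luminescence after 30 min at RT.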
FLuc modulator: firefly luciferase modulation, counter-screen for miR-21 project | P08659 | Potency, µM (top dose mostly 57.5 µM), for inactives: at the highest dose activity change, negative = inhibition, actives largely listed as inhibitors | 360,000 compounds, 6.9% hits | purified FLuc, Km substrates, luminescence inhibition;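 note: plate controls were vehicle for no effect and reference inhibitor for full effect; nearly all actives have a fitted effect of over 55% in size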
Target sequence (P08659 whole entry, looked up): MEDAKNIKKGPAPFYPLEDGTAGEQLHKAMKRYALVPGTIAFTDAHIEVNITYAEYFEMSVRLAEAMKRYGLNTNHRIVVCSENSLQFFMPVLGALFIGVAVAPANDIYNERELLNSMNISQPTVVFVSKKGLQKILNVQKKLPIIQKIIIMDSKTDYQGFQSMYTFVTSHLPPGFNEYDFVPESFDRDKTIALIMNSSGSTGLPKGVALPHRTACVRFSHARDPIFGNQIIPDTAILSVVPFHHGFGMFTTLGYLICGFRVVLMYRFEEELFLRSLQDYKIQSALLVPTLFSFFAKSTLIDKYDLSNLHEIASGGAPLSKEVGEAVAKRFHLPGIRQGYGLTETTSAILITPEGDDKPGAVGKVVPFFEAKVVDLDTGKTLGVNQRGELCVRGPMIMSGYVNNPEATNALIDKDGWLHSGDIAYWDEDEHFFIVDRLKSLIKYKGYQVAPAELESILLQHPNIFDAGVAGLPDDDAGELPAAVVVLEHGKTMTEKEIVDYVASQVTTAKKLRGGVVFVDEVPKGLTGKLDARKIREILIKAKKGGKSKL
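Purified P. pyralis luciferase, 10 nM final, with Km-level 10 uM D-luciferin and 10 uM ATP in 50 mM Tris acetate pH 7.5, 10 mM Mg acetate, 0.01% Tween-20, 0.05% BSA; 6-point qHTS titration about 60 µM downward; luminescence read.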
SMN2 splice up: SMN2 splice variant enhancement; HEK293 SMN2-luciferase splicing reporter, luminescence, 30-36 h; Potency, µM (series often up to 46.1 µM), for inactives: at the top dose activity change, positive = activation, hits mostly activators; 210,000 compounds, 2.8% hits; AID 1458; note: % of control where 0% means no effect; nearly all actives have a fitted effect of over 55% in size
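HEK293 cells carry an SMN2 […]–luciferase reporter in which exon 7 inclusion puts luciferase in frame. Cells were plated 10-12 h before compound addition, then incubated 30-36 h at 37C. ONE-Glo luminescence was read; sodium butyrate at 4.5 mM final served as control.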
Numbers without * were called inactive; u = inconclusive; x = no result shown; [ ] = another dose, or the depositor's remark. An excerpt weighted towards active compounds, which were near 7.4% of everything screened. Calls come from the whole dose curve; as a rule, active = well fitted curve in the direction sought with a large enough effect; inconclusive = small, poorly fitted or top-dose-only effect, or another doubt; inactive = no such curve, though single readings can be large; an effect the other way counts as inactive or inconclusive. Potency is the fitted concentration of half-maximal effect.

SMILES	Rab9 promoter act	NPC1 promoter act	ELG1 genotox	FLuc modulator	SMN2 splice up
O=C(NCCO)Nc1ccc2nc(-c3ccco3)c(-c3ccco3)nc2c1	-11%	-5%	0%	24µM*	3%
O=[N+]([O-])c1ccc(-c2cnc3ccccc3n2)cc1	u	3.2µM*	u	u	x
O=C1CCCC(=O)C1=C1SCCCS1	2%	-2%	2%	0%	5%
COc1ccc(-c2cc(-c3ccc(C)cc3)n[nH]2)c(O)c1	1.3µM*	1.3µM*	u	4.8µM*	x
O=C(Nc1ccc(-c2nnn(CC(=O)N3CCN(C(=O)c4ccco4)CC3)n2)cc1)c1ccccc1F	24%	16%	-6%	11µM*	-5%
COc1ccc(C(=O)COC(=O)c2sc(C)nc2C)cc1F	x	x	-1%	x	x
CC(=O)Nc1cccc(NC(=O)c2ccc(Br)cc2)c1	u	19%	5%	24µM*	17%
COc1ccc(S(=O)(=O)Nc2cccc(-c3ccc(N4CCCCCC4)nn3)c2)cc1F	x	x	x	5.4µM*	x
Cc1ccc(OCC(=O)N2CCN(C(=O)c3cccc(F)c3)CC2)cc1	-14%	-4%	-1%	-10%	-11%
Cc1cccc(NC(=O)Nc2ccc(C)c(C)c2)n1	u	u	u	2.1µM*	u
O=C1c2ccccc2S(=O)(=O)N1CC1CC(c2ccccc2Cl)=NO1 (stereo unspecified)	3.2µM*	3.2µM*	12µM*	2.7µM*	4µM*
COc1cc(COC(=O)Oc2ccc(CNC(C)=O)cc2OC)c([N+](=O)[O-])cc1OC	-5%	-3%	4%	-4%	x
Cc1cc(C)c2oc(-c3ccc(Cl)c(NC(=O)c4cccs4)c3)nc2c1	x	x	x	4.3µM*	8%
CCOC(=O)Cc1csc(NC(=O)c2ccc(OC)c(OC)c2)n1	5%	4%	-10%	u	-20%
COc1cc(C(=O)NC2CCN(CC(=O)NC3CCCCC3)CC2)cc(OC)c1OC	-1%	1%	1%	1%	x
Cc1ccccc1NC(=O)c1ccc(OCC(=O)Nc2ccccc2F)cc1	-1%	-1%	-7%	4%	-7%
COc1ccccc1NC(=O)CSc1nc(O)c(C/C=C/c2ccccc2)c(=O)[nH]1	x	x	x	u	8%
COc1ccc(N=NC2=C(O)CC(C)(C)CC2=O)cc1	16%	3.5µM*	u	13µM*	u
CCn1c(C)nc2cc(NC(=O)Nc3cccc(C(C)=O)c3)ccc21	u	2.8µM*	-9%	1.5µM*	x
COc1ccc2cc(/C=C/C(=O)N3CCN(CC(=O)N4CCCCCC4)CC3)ccc2c1	10%	21%	8%	u	x
COc1ccc(C(=O)NCCc2csc(-c3ccc(Cl)cc3)n2)cc1	x	x	x	12µM*	x
COc1ccccc1NC(=O)c1cc2ccc3cccnc3c2[nH]1	x	x	x	2.7µM*	x
CCN1CCN(Cc2ccc(NC(=O)Nc3ccccc3)cc2)CC1	1.4µM*	2.8µM*	6.5µM*	6µM*	-3%
Cc1c(N=C/C=C/c2ccccc2)cnn1C	2%	1%	2%	6.7µM*	-10%
O=c1cc(NS(=O)(=O)c2ccccc2)nc(SCc2ccc(Cl)cc2)[nH]1	-8%	-1%	23µM*	-1%	-1%
SMILES	Rab9 promoter act	NPC1 promoter act	ELG1 genotox	FLuc modulator	SMN2 splice up
CC(=O)Oc1ccc(C(=O)Nc2cccc(C(=O)c3cccc(NC(=O)c4ccc(OC(C)=O)cc4)c3)c2)cc1	-6%	-7%	-6%	-10%	4%
Cc1ccc(NC(=O)CSc2nc(N)c(-c3ccccc3)c(=O)[nH]2)cc1Cl	3%	-2%	9%	-11%	x
COc1ccc(C(=O)N/N=C/c2ccccn2)cc1OC	9%	-1%	-1%	-6%	x
O=C(Nc1ccccc1F)Nc1ccccc1F	2.5µM*	u	26%	15µM*	13µM*
COc1cccc(OC)c1C(=O)Nc1ccc(Br)c(C(=O)c2ccccc2)c1	0%	0%	-17%	-2%	x
O=C(NCC1CC1)Nc1cccc(Cl)c1	23%	6%	10%	u	x
CC1(c2ccc3c(c2)OCCO3)NC(=O)N(CC(=O)Nc2ccccc2)C1=O (stereo unspecified)	4%	-2%	3%	3%	x
COc1ccc(OC)c(C(=O)COC(=O)c2ccccc2O)c1	-1%	24%	15%	12µM*	5%
Cc1cc(C(=O)N/N=C/c2cccc([N+](=O)[O-])c2)c(C)n1-c1ccccc1	u	u	u	0.95µM*	10µM*
Cc1cccc(C)c1N/C=C/c1onc(C)c1[N+](=O)[O-]	x	x	x	3%	-1%
O=C(Nc1noc2ccccc12)c1ccc(F)cc1	x	x	x	2.1µM*	u
N/C(=N\OC(=O)C1CCCCC1)c1ccccn1	19%	25%	u	2.4µM*	12%
COc1ccc(S(=O)(=O)N2CCCC(C(=O)NCCN3CCOCC3)C2)cc1C (stereo unspecified)	3%	1%	4%	-1%	x
C[C@@H](O)CCC[C@H](O)/C=C/[C@H]1[C@H](O)CC(=O)[C@@H]1C/C=C\CCCC(=O)O	x	x	x	x	2%
C[C@H](CO)N1C[C@H](C)[C@H](CN(C)Cc2ccncc2)Oc2ccc(NC(=O)Nc3ccc(C(F)(F)F)cc3)cc2CC1=O	x	x	-2%	x	x
CCCC(=O)NCc1cc(-c2nn(C)c(=O)c3ccccc23)ccc1OC	1%	-5%	14%	-2%	16%
CCOc1ccc(C(=O)Nc2ccc(C(=O)OCc3cc(=O)n4c(C)csc4n3)cc2)cc1	x	x	x	-10%	x
Cc1ccc(NC(=O)COC(=O)c2ccc(Cl)nc2)cc1S(=O)(=O)N1CCCCC1	3%	-3%	3%	x	x
Cc1ccc(-c2nnc(Nc3ccc(Br)cc3)c3ccccc23)cc1S(=O)(=O)N1CCN(C)CC1	x	x	x	-11%	x
O=[N+]([O-])c1ccc(N=Nc2c(Cl)cc(O)cc2Cl)cc1	-46%	-39%	8%	2.7µM*	x
Cc1cccc(C(=O)Nc2cc(S(=O)(=O)N3CCOCC3)ccc2N2CCCCC2)c1	-7%	-7%	-8%	3%	x
Nc1ccc(-c2nc3ccc([N+](=O)[O-])cc3[nH]2)cc1	1.4µM*	2.2µM*	3.7µM*	3.4µM*	3.5µM*
Cc1c(NC(=O)C(C)OC(=O)[C@@H](NC(=O)c2ccccc2)C(C)C)c(=O)n(-c2ccccc2)n1C (stereo partly specified)	12%	-4%	2%	0%	-15%
Nc1nc(N)nc(-c2ccc(Cl)c(Cl)c2)n1	u	2µM*	7%	4.8µM*	x
O=C1c2nc3cc(-c4ccco4)[nH]n3c(=O)c2CN1C1CCCCC1	14%	28%	u	2.4µM*	x
SMILES	Rab9 promoter act	NPC1 promoter act	ELG1 genotox	FLuc modulator	SMN2 splice up
CC1CCCN(C(c2cccs2)c2nnnn2Cc2ccccc2)C1 (stereo unspecified)	0%	2%	-12%	1%	-10%
COc1cccc(/C=N/NC(=O)C(=O)N2CCCC2)c1OC	3%	-1%	0%	-12%	0%
CC(=O)Nc1ccc(S(=O)(=O)N(C)CC(=O)N(C)Cc2sccc2C)cc1	-3%	1%	1%	-1%	x
CCOc1ccc2nc(NC(=O)CN3C(=O)C4CCCCC4C3=O)sc2c1 (stereo unspecified)	21%	22%	6%	6µM*	x
C[C@H](NC(=O)N1CCn2c1nc1ccccc12)C(=O)N1CCCCC1	-3%	-6%	-4%	2%	x
CC(C)c1ccc(Nc2cc(C(=O)NC3CCCCC3)c3ccccc3n2)cc1	x	x	x	-4%	-8%
